# In PubChem BioAssay (Tox21):
# Records with an inconclusive call do not appear. Entries that show only a call come without a potency. Activity calls are given as the source filed them. Calls come from the whole dose curve; as a rule, active = well fitted activation curve with a large enough effect in the repeat runs; inconclusive = weak or mixed curves; inactive = no such curve, though single readings can be large or run the other way.
# Biological target: Nuclear receptor subfamily 1 group I member 2 (Homo sapiens) (UniProt O75469)
# Sequence (O75469 whole entry, looked up): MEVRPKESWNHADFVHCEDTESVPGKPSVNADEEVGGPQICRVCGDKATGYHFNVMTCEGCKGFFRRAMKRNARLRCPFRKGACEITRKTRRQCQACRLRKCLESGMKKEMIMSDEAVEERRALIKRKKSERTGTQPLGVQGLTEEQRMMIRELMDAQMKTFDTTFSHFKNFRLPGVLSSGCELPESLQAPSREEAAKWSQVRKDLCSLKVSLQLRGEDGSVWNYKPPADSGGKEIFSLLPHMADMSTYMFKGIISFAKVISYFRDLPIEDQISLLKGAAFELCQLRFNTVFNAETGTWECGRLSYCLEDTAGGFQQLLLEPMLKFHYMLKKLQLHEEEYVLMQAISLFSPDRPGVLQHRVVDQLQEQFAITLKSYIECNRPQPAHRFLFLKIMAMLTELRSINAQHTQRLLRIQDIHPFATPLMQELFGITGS
# Assay: Human pregnane X receptor (PXR) small molecule agonists, qHTS assay (AID 1346982); note: nearly all actives have a fitted effect of over 35% in size
# Conditions: PXR-Luc HepG2, CYP3A4 luciferase reporter, 24 h; series mostly up to 92.4 µM
# In short: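 Cells: HepG2 stably carrying PXR-Luc. Medium held 5% charcoal-stripped FBS. Compounds in DMSO added after 5 hr plating, incubated 24 hr, then luminescence quantified with ONE-Glo.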
# Potency is the fitted concentration of half-maximal effect.
row,Compound,Potency
1,O=C1NC(=O)c2cccc3cccc1c23,12.2 µM (active)
2,SCCc1cnccn1,inactive
3,CCCCCCC(CO)CCCC (configuration not stated),inactive
4,CCN(CC)CC(=O)Nc1c(C)cccc1C(=O)OC,inactive
5,O=S(=O)(Cl)c1c(Cl)cccc1Cl,inactive
6,CCC(CO)(CO)CO,inactive
7,c1ccc(CNc2ncnc3c2ncn3C2CCCCO2)cc1 (configuration not stated),21.7 µM (active)
8,CC1CCC(C(C)CS)CC1S (configuration not stated),inactive
9,CC(=O)C(C)=O,inactive
10,COc1ccc(C)cc1,inactive
11,CC(C)(C)CCCCCCOC(=O)c1ccccc1C(=O)OCCCCCCC(C)(C)C,61.2 µM (active)
12,COC(OC)OC,inactive
13,CC(=O)c1ccc[nH]1,inactive
14,Cc1cccc(C)c1NC(=O)c1cc(S(N)(=O)=O)c(Cl)cc1O,inactive
15,CCN(CC)c1cccc(O)c1,35.1 µM (active)
16,O=C(O)CCC(=O)OC[C@@H](NC(=O)C(Cl)Cl)[C@H](O)c1ccc([N+](=O)[O-])cc1,inactive
17,CC(C)(O)CCc1ccccc1,inactive
18,CC1C(C)(C)C2=C(C(=O)CCC2)C1(C)C (configuration not stated),inactive
19,CCOC(=O)Oc1ccc(CCNC(=O)[C@H](CCSC)NC(C)=O)cc1OC(=O)OCC,inactive
20,C[C@@H]1C[C@H]2[C@@H]3CCC4=CC(=O)C=C[C@]4(C)[C@@]3(F)[C@@H](O)C[C@]2(C)[C@@]1(O)C(=O)COP(=O)(O)O,inactive
21,O=C1[C@@H]2[C@H]3CC[C@H](C3)[C@@H]2C(=O)N1CCCCN1CCN(c2ncccn2)CC1,inactive
22,CC1=CC[C@@]23C[C@@H]1C(C)(C)[C@@H]2CC[C@H]3C,inactive
